The values below come from PubChem BioAssay (NCI).

The panel holds about 79,000 compounds, 15% with a hit somewhere; the sample as a whole holds those more often. A number with no mark means an inactive call. Cut-off read from the data, not from the text of the source: active = growth inhibition above about 70%; inactive = the rest.

A short description of the experiment: NCI Yeast Anticancer Drug Screen. Data for the sgs1 mgt1 strain (AID 161).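 Note: 0% = growth of cultures given vehicle only.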 To be noted: S. cerevisiae sgs1 mgt1 strain, at 50.0 µM, active compounds read high. The gist of the method: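 Mutant yeast exposed to compound; growth scored against vehicle-only wells.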
For `CCCC(=O)Nc1ccc(OC)cc1`, the growth inhibition was 9.55%.
With `CCCCOCCOC(=O)Nc1cccc(Cl)c1`, the growth inhibition is 51.1%.
Regarding `CCCCCc1[nH]c(=O)[nH]c(=O)c1S(=O)(=O)N1CCCCC1`, the growth inhibition is 18.7%.
In the case of `CC(=O)OCCC12CCC(CC1Cl)C2(C)C` (configuration not stated), the growth inhibition was 9.85%.
Regarding `CCCCCCCCCC/C=C/C=O`, the growth inhibition is 53.8%.
For the compound `Nc1ccncn1`, the growth inhibition was -2.45%.
Take `CCN(CC)CCCC(C)n1c(-c2ccc(OC)cc2)nc2cc(Cl)ccc21` (configuration not stated): the growth inhibition is 26.9%.
Take `COC(=O)/C=C1\SC(OC)(N(C)c2ccccc2)N(C)C1=O` (configuration not stated): the growth inhibition is 22.7%.
On to `O=C(O)COCC(=O)N(CCOCCN(Cc1ccccc1)C(=O)COCC(=O)O)Cc1ccccc1`, for which the growth inhibition was 7.25%.
In the case of `C=CCOC(=O)c1cccc(C(=O)OCC=C)c1`, the growth inhibition is 40.2%.
In the case of `CC(=O)Nc1ccc(S(=O)(=O)CCS(=O)(=O)c2ccc(NC(C)=O)cc2)cc1`, the growth inhibition is -16.1%.
As for `CCN(CC)CCNCc1ccc(Cl)cc1`, the figure is 3.95%; as for `COc1ccc(/C=C/C(CC(NO)c2ccc(OC)cc2)=N\O)cc1` (configuration not stated), 3.05%; as for `O=C1OC([C@H](O)c2cccnc2)c2ccccc21` (some centres not stated), -39.4%.
As for `CCCOC(=O)CNC(=O)OC(C)(C)C`, the growth inhibition was 1.15%.
Consider `Cc1cc(N(CCC#N)CCC#N)ccc1C=Nc1ccc(C(=O)NN2C(=O)/C(=C/c3ccc(N(CCC#N)CCC#N)cc3)N=C2c2cc([N+](=O)[O-])ccc2Cl)cc1`, for which the growth inhibition was 2.6%.
For `COc1cc(C(C)S(=O)(=O)c2ccc(C)cc2)ccc1O` (configuration not stated), the growth inhibition was 8.65%.
